Test results as given in the supplement of paper PMC7411054.
Structures can show the parent of a compound that is named as a salt.

Legend:
Experiment in all cases: phenotypically active (imaging signature differs from DMSO and reproducible) at any of 0.3-9 uM (binary (1 = active, 0 = inactive)); higher = active
Settings in all cases: treatment time: 24 h
[1] = tested on: A549-ACTB-RAB5A
Procedure, shortened: (§1)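 Fifteen gene-edited A549, HepG2 and WPMY1 reporter lines (BFP segmentation plus GFP and RFP/FusionRed markers) were treated at 0.3, 1, 3 or 9 µM for 24 h, four wells each, then imaged live. Live-cell features per well were normalised to DMSO control wells. Deviation required ≥3 of 4 wells beyond the 95th percentile of DMSO Euclidean distances, and reproducibility required median replicate Pearson correlation above the 95th percentile of non-replicates. Phenotypic activity needed both criteria.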

[2] = tested on: A549-CANX-COX4
Procedure, shortened: as §1

[3] = tested on: A549-GM130-SQSTM1
Procedure, shortened: as §1

[4] = tested on: A549-TP53BP1-CLTA
Procedure, shortened: as §1

[5] = tested on: A549-TUBA1B-RELA
Procedure, shortened: as §1

[6] = tested on: HepG2-ACTB-RAB5A
Procedure, shortened: as §1

[7] = tested on: HepG2-CANX-COX4
Procedure, shortened: as §1

[8] = tested on: HepG2-GM130-SQSTM1
Procedure, shortened: as §1

[9] = tested on: HepG2-TP53BP1-CLTA
Procedure, shortened: as §1

[10] = tested on: HepG2-TUBA1B-RELA
Procedure, shortened: as §1

[11] = tested on: WPMY1-ACTB-RAB5A
Procedure, shortened: as §1

[12] = tested on: WPMY1-CANX-COX4
Procedure, shortened: as §1

[13] = tested on: WPMY1-GM130-SQSTM1
Procedure, shortened: as §1

[14] = tested on: WPMY1-TP53BP1-CLTA
Procedure, shortened: as §1

[15] = tested on: WPMY1-TUBA1B-RELA
Procedure, shortened: as §1

Measured: phenotypically active

Cc1c(-c2cnccn2)ssc1=S [Oltipraz]
inactive: [1] 0 | [2] 0 | [3] 0 | [4] 0 | [5] 0 | [6] 0 | [7] 0 | [8] 0 | [9] 0 | [10] 0 | [11] 0 | [12] 0 | [13] 0 | [14] 0 | [15] 0

COC(=O)[C@H]1[C@H]2C[C@H]3c4[nH]c5ccccc5c4CCN3C[C@@H]2CC[C@@H]1O [Corynanthine hydrochloride]
inactive: [1] 0 | [2] 0 | [3] 0 | [4] 0 | [5] 0 | [6] 0 | [7] 0 | [8] 0 | [9] 0 | [10] 0 | [11] 0 | [12] 0 | [13] 0 | [14] 0 | [15] 0

CCCCN1CCCCC1C(=O)Nc1c(C)cccc1C (stereo not given) [bupivacaine]
inactive: [1] 0 | [2] 0 | [3] 0 | [4] 0 | [5] 0 | [6] 0 | [7] 0 | [8] 0 | [9] 0 | [10] 0 | [11] 0 | [12] 0 | [13] 0 | [14] 0 | [15] 0

O=C(Nc1cccc(Br)c1)c1cccc(S(=O)(=O)N2CCCCCC2)c1
inactive: [1] 0 | [2] 0 | [3] 0 | [4] 0 | [5] 0 | [6] 0 | [7] 0 | [8] 0 | [9] 0 | [10] 0 | [11] 0 | [12] 0 | [13] 0 | [14] 0 | [15] 0

C[N+](C)(C)CCCCCC[N+](C)(C)C [Hexamethonium bromide]
inactive: [1] 0 | [2] 0 | [3] 0 | [4] 0 | [5] 0 | [6] 0 | [7] 0 | [8] 0 | [9] 0 | [10] 0 | [11] 0 | [12] 0 | [13] 0 | [14] 0 | [15] 0

Cc1cc2cc(NS(=O)(=O)c3ccc(C#N)cc3)ccc2n(C)c1=O
inactive: [1] 0 | [2] 0 | [3] 0 | [4] 0 | [5] 0 | [6] 0 | [7] 0 | [8] 0 | [9] 0 | [10] 0 | [11] 0 | [12] 0 | [13] 0 | [14] 0 | [15] 0

COC(=O)C1=CO[C@@H](O[C@@H]2O[C@H](CO)[C@@H](O)[C@H](O)[C@H]2O)[C@H]2[C@@H]1C(=O)C[C@@H]2C [Verbenaline]
inactive: [1] 0 | [2] 0 | [3] 0 | [4] 0 | [5] 0 | [6] 0 | [7] 0 | [8] 0 | [9] 0 | [10] 0 | [11] 0 | [12] 0 | [13] 0 | [14] 0 | [15] 0

CCOc1ccccc1OCCN[C@H](C)Cc1ccc(OC)c(S(N)(=O)=O)c1 [tamsulosin]
inactive: [1] 0 | [2] 0 | [3] 0 | [4] 0 | [5] 0 | [6] 0 | [7] 0 | [8] 0 | [9] 0 | [10] 0 | [11] 0 | [12] 0 | [13] 0 | [14] 0 | [15] 0

O=C(O)[C@H](O)[C@@H](O)[C@H](O[C@@H]1O[C@H](CO)[C@H](O)[C@H](O)[C@H]1O)[C@H](O)CO [Lactobionic acid]
inactive: [1] 0 | [2] 0 | [3] 0 | [4] 0 | [5] 0 | [6] 0 | [7] 0 | [8] 0 | [9] 0 | [10] 0 | [11] 0 | [12] 0 | [13] 0 | [14] 0 | [15] 0

O=P(O)(O)C(O)(Cc1cccnc1)P(=O)(O)O [risedronate]
inactive: [1] 0 | [2] 0 | [3] 0 | [4] 0 | [5] 0 | [6] 0 | [7] 0 | [8] 0 | [9] 0 | [10] 0 | [11] 0 | [12] 0 | [13] 0 | [14] 0 | [15] 0

CCOC(=O)C(C)(C)Oc1ccc(Cl)cc1 [Clofibrate]
inactive: [1] 0 | [2] 0 | [3] 0 | [4] 0 | [5] 0 | [6] 0 | [7] 0 | [8] 0 | [9] 0 | [10] 0 | [11] 0 | [12] 0 | [13] 0 | [14] 0 | [15] 0

COCc1nc2c([nH]1)c(=O)n(C)c(=O)n2CC(C)C
inactive: [1] 0 | [2] 0 | [3] 0 | [4] 0 | [5] 0 | [6] 0 | [7] 0 | [8] 0 | [9] 0 | [10] 0 | [11] 0 | [12] 0 | [13] 0 | [14] 0 | [15] 0
